# Test results as given in PubChem BioAssay.
# Activity calls are given as the source filed them.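 How the source made its calls, unless noted: active means fluorescence ratio normalized to control raised more than 50% in primary screen plus both repeat runs; inactive means the rest.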
# System: TRPC4 beta (transient receptor potential cation channel C4), mouse
# Experiment: TRPC4 cation channel opening, retest – cell-based, Fluo4 calcium, HEK293 TRPC4beta/mu-opioid, duplicates, 10 µM, confirmation (AID 2426);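 on activation: percent rise of integrated ratio over buffer wells lacking compound which define 0%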
# Details: Fluo4 calcium fluorescence, at 10 µM; active compounds read high
SMILES,activation,outcome
CCCCN(CC)CCNC(=O)Cn1cc2c(n1)-c1c(oc(C(=O)N3CCCC3)c1C)CC2,65% (active),–
Cc1ccc(NC(=S)NC2CC3CCC(C2)N3Cc2ccco2)c(C)c1 (stereo not drawn),116% (active),–
COc1ccc(N2CCN(Cc3nc4ccccc4n3C)CC2)cc1,154% (active),–
CCC(=O)NC(C)C(c1cccs1)N1CCN(c2ccccc2)CC1 (stereo not drawn),–,inactive
CC(=O)n1cc([C@H]2C=C(C(=O)NCc3ccccc3)O[C@@H](OCc3ccc(CO)cc3)C2)c2ccccc21,–,inactive
CCN1CCCC1CNC(=O)c1cc2c(OC)cccc2[nH]1 (stereo not drawn),136% (active),–
COc1ccc(F)cc1CN1CCN(C(=O)CCC(=O)Nc2nnc(C(C)C)s2)CC1,–,inactive
CN(CCOc1ccc(Br)cc1)CC(O)c1ccccc1 (stereo not drawn),71% (active),–
CCN1CCN(c2c(Cl)cccc2NC(=O)c2ccc([N+](=O)[O-])cc2)CC1,80% (active),–
CCn1c(=O)c(C(=O)NNC(=O)c2ccccc2F)c(O)c2ccccc21,126% (active),–
CN1C(CC(=O)Nc2ccc(Br)cc2)c2ccccc2CC1(C)C (stereo not drawn),97% (active),–
COc1ccc(C(CNCC(O)COc2c(C)ccc(C)c2C)N(C)C)cc1 (stereo not drawn),–,inactive
COc1ccc(C(CNC(=O)C(Cc2ccccc2)NC(N)=O)N(C)C)cc1 (stereo not drawn),92% (active),–
CCCN(CCC)CCNC(=O)CCC(=O)Nc1ccc2nc(N3CCOCC3)cc(C)c2c1,99% (active),–
Fc1ccc(NC(=S)NCCc2ccccn2)cc1,199% (active),–
Cc1noc(C)c1CCC(=O)NC1CCCN(Cc2ccc(CC(C)C)cc2)C1 (stereo not drawn),75% (active),–
COc1ccc(C(CCNCc2ccc(N(C)C)cc2)c2ccccc2)cc1 (stereo not drawn),165% (active),–
COc1ccc(-c2nn(-c3ccccc3C)cc2CNCc2cccnc2)cc1F,128% (active),–
CN(C)C(CNC(=O)c1cccc(S(=O)(=O)N(C)C)c1)c1ccccc1 (stereo not drawn),84% (active),–
Nc1c(C(=O)c2ccccc2)sc2nsc(SCCN3CCCC3)c12,89% (active),–

SMILES,activation,outcome
CC1CC(C)CN(CCCNC(=O)c2ccc3c(c2)N(Cc2ccccc2)C(=O)c2ccccc2S3=O)C1 (stereo not drawn),106% (active),–
CN(C)c1ccc(C(CNC(=O)Cc2cccc3ccccc23)N(C)C)cc1 (stereo not drawn),102% (active),–
Cc1csc2c(N3CCN(C(=S)Nc4ccc(C(F)(F)F)cc4)CC3)ncnc12,102% (active),–
O=S(=O)(NCCc1csc(-c2ccccc2)n1)c1cccnc1,93% (active),–
COc1ccc(-c2nc(CSCC(=O)NC3CCN(Cc4ccccc4)CC3)c(C)o2)cc1OC,107% (active),–
NC(N)=NN=C1CCCCCCCCCCC1,95% (active),–
CCn1c(CN2CCN(Cc3ccc(C)cc3)C(CCO)C2)nc2ccccc21 (stereo not drawn),129% (active),–
COc1ccc(C(CNc2nc(-c3cccnc3)nc3ccccc23)N(C)C)cc1 (stereo not drawn),235% (active),–
Cc1ccc(Cn2c(SCCN3CCCCC3)nc3c2c(=O)n(C)c(=O)n3C)cc1,114% (active),–
COc1ccc(C(CNC(=O)CCOc2ccccc2)N(C)C)cc1 (stereo not drawn),145% (active),–
CCOC(=O)C1(CCOc2ccccc2)CCN(Cc2cc(OC)ccc2OC)CC1,68% (active),–
Cc1cccc(NC(=S)NCC(c2ccccc2)N(C)C)c1 (stereo not drawn),176% (active),–
CC(C)n1cnc2c(N(C)c3ccccc3)nc(N(CCN(C)C)Cc3ccccc3)nc21,–,inactive
CC(CN1CCCC(C(N)=O)C1)c1ccccc1 (stereo not drawn),147% (active),–
O=c1c(Cc2ccc(F)cc2)c(O)ccn1CCc1cnc[nH]1,112% (active),–
Cc1c(Cl)cccc1NC(=S)NCC(c1cccnc1)N(C)C (stereo not drawn),–,inactive
COc1ccc(C(CNC(=O)c2ccc3c(c2)OCCO3)N(C)C)cc1 (stereo not drawn),153% (active),–
O=C(NC1CCCN(Cc2ccc(Cl)cc2)C1)C1CCC1 (stereo not drawn),120% (active),–
CN(C)c1ccc(-c2sc(Nc3ccccc3)n[n+]2-c2ccc(F)cc2)cc1,406% (active),–

# System: transient receptor potential cation channel C4 beta (TRPC4), mouse
# Experiment: TRPC4 cation channel opening, second retest – cell-based, second round, Fluo4, HEK293 TRPC4beta/mu-opioid, 1 µM, confirmation (AID 2461;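 active means primary screen active and over 50% activation in each of two duplicate runs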;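 on activation: 0% = wells without test compound as baseline of integrated fluorescence ratio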)
# Details: Fluo4 calcium fluorescence, at 1 µM; active compounds read high
SMILES,outcome,activation
CCCCN(CC)CCNC(=O)Cn1cc2c(n1)-c1c(oc(C(=O)N3CCCC3)c1C)CC2,inactive,–
Cc1ccc(NC(=S)NC2CC3CCC(C2)N3Cc2ccco2)c(C)c1 (stereo not drawn),inactive,–
COc1ccc(N2CCN(Cc3nc4ccccc4n3C)CC2)cc1,inactive,–
CCC(=O)NC(C)C(c1cccs1)N1CCN(c2ccccc2)CC1 (stereo not drawn),inactive,–
CC(=O)n1cc([C@H]2C=C(C(=O)NCc3ccccc3)O[C@@H](OCc3ccc(CO)cc3)C2)c2ccccc21,inactive,–
CCN1CCCC1CNC(=O)c1cc2c(OC)cccc2[nH]1 (stereo not drawn),inactive,–
COc1ccc(F)cc1CN1CCN(C(=O)CCC(=O)Nc2nnc(C(C)C)s2)CC1,inactive,–
CN(CCOc1ccc(Br)cc1)CC(O)c1ccccc1 (stereo not drawn),inactive,–
CCN1CCN(c2c(Cl)cccc2NC(=O)c2ccc([N+](=O)[O-])cc2)CC1,inactive,–
CCn1c(=O)c(C(=O)NNC(=O)c2ccccc2F)c(O)c2ccccc21,inactive,–
CN1C(CC(=O)Nc2ccc(Br)cc2)c2ccccc2CC1(C)C (stereo not drawn),inactive,–
COc1ccc(C(CNCC(O)COc2c(C)ccc(C)c2C)N(C)C)cc1 (stereo not drawn),inactive,–
COc1ccc(C(CNC(=O)C(Cc2ccccc2)NC(N)=O)N(C)C)cc1 (stereo not drawn),–,90% (active)
CCCN(CCC)CCNC(=O)CCC(=O)Nc1ccc2nc(N3CCOCC3)cc(C)c2c1,–,67% (active)
Fc1ccc(NC(=S)NCCc2ccccn2)cc1,–,60% (active)
Cc1noc(C)c1CCC(=O)NC1CCCN(Cc2ccc(CC(C)C)cc2)C1 (stereo not drawn),inactive,–
COc1ccc(C(CCNCc2ccc(N(C)C)cc2)c2ccccc2)cc1 (stereo not drawn),inactive,–
COc1ccc(-c2nn(-c3ccccc3C)cc2CNCc2cccnc2)cc1F,inactive,–
CN(C)C(CNC(=O)c1cccc(S(=O)(=O)N(C)C)c1)c1ccccc1 (stereo not drawn),inactive,–
Nc1c(C(=O)c2ccccc2)sc2nsc(SCCN3CCCC3)c12,inactive,–

SMILES,outcome,activation
CC1CC(C)CN(CCCNC(=O)c2ccc3c(c2)N(Cc2ccccc2)C(=O)c2ccccc2S3=O)C1 (stereo not drawn),–,54% (active)
CN(C)c1ccc(C(CNC(=O)Cc2cccc3ccccc23)N(C)C)cc1 (stereo not drawn),inactive,–
Cc1csc2c(N3CCN(C(=S)Nc4ccc(C(F)(F)F)cc4)CC3)ncnc12,–,55% (active)
O=S(=O)(NCCc1csc(-c2ccccc2)n1)c1cccnc1,inactive,–
COc1ccc(-c2nc(CSCC(=O)NC3CCN(Cc4ccccc4)CC3)c(C)o2)cc1OC,inactive,–
NC(N)=NN=C1CCCCCCCCCCC1,inactive,–
CCn1c(CN2CCN(Cc3ccc(C)cc3)C(CCO)C2)nc2ccccc21 (stereo not drawn),–,73% (active)
COc1ccc(C(CNc2nc(-c3cccnc3)nc3ccccc23)N(C)C)cc1 (stereo not drawn),–,84% (active)
Cc1ccc(Cn2c(SCCN3CCCCC3)nc3c2c(=O)n(C)c(=O)n3C)cc1,inactive,–
COc1ccc(C(CNC(=O)CCOc2ccccc2)N(C)C)cc1 (stereo not drawn),–,77% (active)
CCOC(=O)C1(CCOc2ccccc2)CCN(Cc2cc(OC)ccc2OC)CC1,inactive,–
Cc1cccc(NC(=S)NCC(c2ccccc2)N(C)C)c1 (stereo not drawn),–,152% (active)
CC(C)n1cnc2c(N(C)c3ccccc3)nc(N(CCN(C)C)Cc3ccccc3)nc21,inactive,–
CC(CN1CCCC(C(N)=O)C1)c1ccccc1 (stereo not drawn),–,65% (active)
O=c1c(Cc2ccc(F)cc2)c(O)ccn1CCc1cnc[nH]1,inactive,–
Cc1c(Cl)cccc1NC(=S)NCC(c1cccnc1)N(C)C (stereo not drawn),–,103% (active)
COc1ccc(C(CNC(=O)c2ccc3c(c2)OCCO3)N(C)C)cc1 (stereo not drawn),–,123% (active)
O=C(NC1CCCN(Cc2ccc(Cl)cc2)C1)C1CCC1 (stereo not drawn),–,58% (active)
CN(C)c1ccc(-c2sc(Nc3ccccc3)n[n+]2-c2ccc(F)cc2)cc1,inactive,–
